Assay results from the supplement of paper PMC7595190.

Tested on: MV4-11
Assay: CellTox Green cytotoxicity fluorescence relative to DMSO vehicle (fold of vehicle RFU); higher = more cell death (loss of membrane integrity), active = 2 or more
Method: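 Paediatric AML cell lines (MV4-11, CMK, Kasumi-1; 4x10^4 cells/well, 96-well) treated with single compounds from the Selleckchem apoptosis library at 0.01, 0.1 and 1 µM. Cytotoxicity was read with CellTox Green (RFU, Ex 485/Em 520) at 24, 48 and 72 h and normalised to the 0.1% DMSO vehicle. Normalised RFU >= 2 was taken as a successful, cell-killing treatment.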

Row | Compound | CellTox Green cytotoxicity fluorescence (0.01 µM, 24 h) | CellTox Green cytotoxicity fluorescence (0.01 µM, 48 h) | CellTox Green cytotoxicity fluorescence (0.01 µM, 72 h) | CellTox Green cytotoxicity fluorescence (0.1 µM, 24 h) | CellTox Green cytotoxicity fluorescence (0.1 µM, 48 h) | CellTox Green cytotoxicity fluorescence (0.1 µM, 72 h) | CellTox Green cytotoxicity fluorescence (1 µM, 24 h) | CellTox Green cytotoxicity fluorescence (1 µM, 48 h) | CellTox Green cytotoxicity fluorescence (1 µM, 72 h)
1 | O=C1CCC(N2C(=O)c3ccccc3C2=O)C(=O)N1 (stereo not given) [Thalidomide] | 0.964 (inactive) | 0.959 (inactive) | 0.973 (inactive) | 0.954 (inactive) | 0.962 (inactive) | 0.958 (inactive) | 0.952 (inactive) | 0.965 (inactive) | 1.12 (inactive)
2 | CC(C)[C@H](CO)Nc1nc(Nc2cccc(Cl)c2)c2ncn(C(C)C)c2n1 [Purvalanol A] | 1.01 (inactive) | 1.02 (inactive) | 1.03 (inactive) | 1.03 (inactive) | 1.04 (inactive) | 1.04 (inactive) | 1 (inactive) | 1.06 (inactive) | 1.07 (inactive)
3 | FC(F)(F)c1ccc(CNc2ccc(Cc3c[nH]c4ncc(Cl)cc34)cn2)cn1 [Pexidartinib] | 1.01 (inactive) | 1 (inactive) | 1.01 (inactive) | 1.07 (inactive) | 1.17 (inactive) | 1.21 (inactive) | 1.09 (inactive) | 1.41 (inactive) | 1.74 (inactive)
4 | Nc1ccccc1NC(=O)c1cnccn1 | 0.953 (inactive) | 0.952 (inactive) | 0.937 (inactive) | 0.964 (inactive) | 0.984 (inactive) | 0.99 (inactive) | 0.954 (inactive) | 0.989 (inactive) | 1.01 (inactive)
5 | CC[C@@]1(O)C(=O)OCc2c1cc1n(c2=O)Cc2cc3cc(O)ccc3nc2-1 [(S)-10-Hydroxycamptothecin] | 1.01 (inactive) | 1.35 (inactive) | 1.89 (inactive) | 1.09 (inactive) | 1.65 (inactive) | 1.93 (inactive) | 1.27 (inactive) | 2.3 (active) | 2.45 (active)
